Source: ChEMBL document CHEMBL3988442, “University of Dundee, Small-Polar-MMV Screening Library” (2021)
The campaign covered roughly 69,000 compounds. About 950 (1.4%) showed an effect of 50% or more. This is one part of a sample in which strong results are shown more often than they occur.

test system: Mycobacterium tuberculosis; assay: Cornell M. t heat shock assay; type: functional, organism-based; design: dose or concentration left out as unconfirmed; also: in the data most compounds retested in dose-response had high values

Structure (SMILES)	Percent Effect [%]
O=C(CCc1ccccc1F)NS(=O)(=O)c1ccc2c(c1)OCCO2	-5.66
COc1ccc(O[C@H]2COCCN(Cc3c[nH]c4ccccc34)C2)cc1	47.94
COCCn1ccc(=O)c(OCC(=O)Nc2ccc(Br)cc2)c1C	17.79
CC(C)N(C)Cc1cncc2c1CCN(CC1CC1)C2.Cl.Cl.Cl	9.593
COc1nc2cc(C)ccc2cc1CN(C)Cc1n[nH]c2c1CCCC2	2.274
CCn1ncc(-c2cc(C(F)(F)F)nc(N3CCC(N)CC3)n2)c1C	23.29
Cn1cc(C(=O)N2CC[C@@H]3[C@@H]2CCN3Cc2cccc(F)c2)cn1.O=C(O)C(F)(F)F	6.285
COc1ccc(F)c(CN2CCCC3(CCN(C4CCOCC4)C3)C2)c1 (stereo not drawn)	99.36
O=C(NCC1CC1)c1nnc2ccc(Cl)cc2n1	102.8
COc1ccc(CN(Cc2cncn2C)CC2CCCO2)cc1OC.O=C(O)CC(O)(CC(=O)O)C(=O)O (stereo not drawn)	-6.379
O=C(CN1CCN(c2ccc3nncn3n2)CC1)NC1CCCCC1	57.46
CN(C)CCOCC1CN(Cc2cccs2)Cc2ccnn2C1.O=C(O)C(F)(F)F.O=C(O)C(F)(F)F.O=C(O)C(F)(F)F (stereo not drawn)	-22.31
O=C(O)C(F)(F)F.O=C(c1ccc(F)cc1)N1CCC2(CCCN2CC2CC2)CC1	-17.36
CCOCC(=O)Nc1ccc(-n2ccc(C(N)=O)n2)cc1	15.42
CCn1cncc1CN(Cc1ccc(OC)cc1OC)CC1CCCO1.O=C(O)CC(O)(CC(=O)O)C(=O)O (stereo not drawn)	-14.56
CCN(CC)c1ccc(NS(=O)(=O)c2cnn(C)c2)cn1	-23.7
Cc1noc(C)c1CN1C[C@@H]2COC[C@H](C(=O)N3CCCCO3)[C@@H]2C1.O=C(O)C(F)(F)F	10.78
Cc1ccnc(NC(=O)C2(n3cnnn3)CCCCC2)c1	-14.84
CCc1[nH]c2c(CNc3cncc(C(=O)N(C)C)n3)cc(C)cc2c1C	-0.9488
Cc1n[nH]c(C)c1CCC(=O)N[C@@H]1CCC[C@@H](Oc2ccccc2)[C@@H]1O	-15.12
O=C(O)C(F)(F)F.O=C(O)C(F)(F)F.O=C1CO[C@@H]2CN(Cc3nccs3)C[C@H]2N1Cc1ccncc1	-20.96
CN(C)C(C(=O)Nc1nccs1)c1c(F)cccc1Cl (stereo not drawn)	71.6

Structure (SMILES)	Percent Effect [%]
CC(C)c1nn(C)c(N(C)C)c1CNC1CCOc2c(F)cccc21.Cl (stereo not drawn)	0.8128
CS(=O)(=O)CCNCc1ccc(OCc2cscn2)cc1	-2.969
CSc1nc(N)c2c(n1)N=C1COC(O)=C1C2c1cccc(O)c1 (stereo not drawn)	4.116
COc1ccc(C)cc1CN1CCN(Cc2nccn2C)CC1	1.633
Cc1cccc(CN2CC[C@@H]3[C@@H]2CCN3C(=O)Cc2ccsc2)n1.O=C(O)C(F)(F)F.O=C(O)C(F)(F)F	-13.99
Cc1nc(CCN)cc(N2CCOc3ccc(Cl)cc3C2)n1	51.61
CCOCc1ccc(CNc2cncc(-n3cccn3)n2)cc1	-0.9926
CC1=C(C#N)C(=O)NC(=O)/C1=C\c1c(C)nn(-c2ccc(Cl)cc2)c1O	-14.1
COc1ccc(CNC(Cc2ccsc2)c2ccc(C)cn2)cc1OC.Cl (stereo not drawn)	97.07
Cc1oncc1C(=O)N[C@@H]1CN(Cc2ccco2)C[C@@H]2CCCO[C@@H]21.O=C(O)C(F)(F)F	4.265
O=C1NCCCC1NC(=O)C1(c2cccc(Cl)c2)CCC1 (stereo not drawn)	0.8202
O[C@@H]1CN(c2nc3ccccc3s2)CC[C@H]1c1ccc2c(c1)OCO2	-12.43
O=C(NCCc1c[nH]c2ccccc12)C1CCC(Cn2cnnn2)CC1 (stereo not drawn)	2.28
Cn1ccc(C(=O)N2C[C@H]3CCC[C@@]3(COCc3cccnc3)C2)n1.O=C(O)C(F)(F)F	-13.25
Cc1ccc2c(c1)C(NC1CC1)CC21CCNCC1.Cl (stereo not drawn)	-15.52
CCN1c2ccc(-c3cncn3CC(=O)NC(C)(C)C)cc2CC1C.Cl (stereo not drawn)	85.85
CN(C)[C@@H]1CCN(C(=O)CC2CC2)[C@H]1Cc1cnn(C)c1.O=C(O)C(F)(F)F	1.412
COc1c(C2CCCN2CC(=O)Nc2cc(C)no2)c(C)nn1C (stereo not drawn)	8.972
CN(C)CCCNC(=O)c1ccc(N(C)S(C)(=O)=O)cc1Cl	4.922
Cc1cccc(Nc2cc(C)nc(C3CCN(C(C)C)C3)n2)n1.O=CO (stereo not drawn)	-16.48
CCCN1CCCC2(CCN(Cc3cncn3C3CCCC3)C2)C1=O (stereo not drawn)	-6.674
CC(C)NC(=O)N1CCC2(CCC(=O)N2CCN2CCCC2)CC1.O=C(O)C(F)(F)F	-7.519

Structure (SMILES)	Percent Effect [%]
O=C(NCc1ccco1)c1cc(N2CC[C@@H](O)C2)ccn1	1.104
COC[C@]12COC[C@H]1CN(Cc1cc(OC)cc(OC)c1)C2.O=C(O)C(F)(F)F	3.349
Cn1ccnc1C(NCc1csc(Br)c1)c1ccccc1 (stereo not drawn)	103.5
CC(C)CN1CCN(C)C2(CCN(Cc3ccsc3)CC2)C1=O.O=C(O)C(F)(F)F.O=C(O)C(F)(F)F	-18.88
Cc1nc(C)n(CC2CCCCN2Cc2ncc(C(C)(C)C)o2)n1 (stereo not drawn)	-15.1
Cc1cc(N2CCOCC2)ccc1NC(C)c1nc(C(C)(C)C)no1 (stereo not drawn)	72.1
Fc1ccc(CN2CCO[C@H]3[C@H](OCc4ccncc4)CC[C@@H]32)cc1.O=C(O)C(F)(F)F.O=C(O)C(F)(F)F	22.03
CC(C1CCN(Cc2c(Cl)cncc2Cl)CC1)N1CCOCC1 (stereo not drawn)	-44.11
CCN(Cc1noc(C)n1)C(=O)CCn1c(C)cc2ccccc21	72.72
Cc1ccc(-c2nc(CN3CCOC(Cn4cccn4)C3)cs2)o1 (stereo not drawn)	19.35
CSc1nccc(-c2cccc(-c3ccn(CC4COCCO4)n3)c2)n1 (stereo not drawn)	87.01
CN(C)[C@@H]1CN(C(=O)Cc2cccc(F)c2)[C@@H]2CCCO[C@H]12.O=C(O)C(F)(F)F	-1.237
CC(C)(C)CN1CC(O)CN(C(=O)c2cccc(C(F)(F)F)c2)CC1=O (stereo not drawn)	51.48
CCCC(O)CN1CCC(=O)N(Cc2ccccc2)Cc2ccccc21 (stereo not drawn)	5.738
CN(Cc1ncc(C(C)(C)C)o1)CC1CCCN1c1cccnn1 (stereo not drawn)	66
Cc1cc(NCc2ccc(CO)cc2)n2nc(C)cc2n1	10.67
N#Cc1ccc(N2CCC3(CCC(=O)N3Cc3cccnc3)CC2)nc1.O=C(O)C(F)(F)F.O=C(O)C(F)(F)F	16.15
CC(c1cccc(Cl)c1)N(C)CCS(=O)(=O)CCC(N)=O (stereo not drawn)	31.14
c1ccc2c(c1)CN(c1ncnc3sc4c(c13)CCNC4)CCO2	1.883
NC[C@H]1CC[C@H](C(NC(=O)c2cccc(F)c2)c2ccccn2)CC1 (stereo partly drawn)	107.2
O=C(c1ccoc1)N1CCc2ncnc(NCc3ccccn3)c2CC1	62.71
Cl.Cn1nc(C2CCN(C(=O)CN3CCCCC3)CC2)c2cccnc21	-23.31

Structure (SMILES)	Percent Effect [%]
O=C(O)C(F)(F)F.O=C(O)C(F)(F)F.O=C(O)C(F)(F)F.c1ccc(CN2CCCC3(CCN(Cc4cccs4)C3)C2)nc1 (stereo not drawn)	0.0284
COc1ccc(C)nc1NC(=O)CCc1c(C)nn(C)c1C	-18.22
Cc1ccc(C2CCCN2S(=O)(=O)N(C)CCc2ccccn2)o1 (stereo not drawn)	69.2
CCNc1ccnc(CN2CCCC2C(=O)Nc2nccs2)c1 (stereo not drawn)	13.04
CC(C)NC(=O)CNC(=O)c1csc(Cc2ccccc2F)n1	-1.27
CC(c1cccc(-c2ncccc2C#N)c1)N(C)C (stereo not drawn)	73.93
O=C(NCCc1c[nH]c2ccccc12)C1(n2cnnn2)CCCCC1	102.3
CC(NC(=O)Nc1nccs1)C(=O)NC1CCCC1 (stereo not drawn)	1.171
COc1ccc(NC(=O)Cn2nc(C)c(C)cc2=O)cc1	2.037
Cc1ccc(CN2CCC3(CCC(=O)N3CC(=O)N(C)C)CC2)s1.O=C(O)C(F)(F)F	11.8
CC(c1cccc(-c2ncccc2F)c1)N(C)C (stereo not drawn)	76.79
Cc1cc(C2CCCN2Cc2cccc(C(=O)Nc3nccs3)c2)no1 (stereo not drawn)	-4.082
CCN(CC)C(=O)CSc1nnc(CCNC(=O)OC(C)(C)C)o1	3.451
CCn1nc(C)c(CN(CCCN(C)C)Cc2ccccn2)c1C	-9.336
O=C(NCCc1cccc(Cl)c1)C1CCOCC1	-3.977
CC(=O)N1CCN(c2cc(C3CCNCC3)ccn2)CC1.Cl.Cl	2.778
Cc1cccnc1CN(C)C(C(=O)O)c1ccc(-c2ccn[nH]2)cc1 (stereo not drawn)	46.05
COc1ccc(CN(C)[C@@H]2COC[C@H]2c2ccc(F)cc2)cc1.O=C(O)CC(O)(CC(=O)O)C(=O)O	-8.721
CC(=O)N1C[C@@H]2CN(Cc3cccnc3)CCO[C@@H]2C1.O=C(O)C(F)(F)F.O=C(O)C(F)(F)F	-47.04
CCc1cc(N2CCC(n3cc(C(=O)NCC(C)C)nn3)CC2)ncn1	7.459
O=C(O)C(F)(F)F.O=C(O)C(F)(F)F.O=C1[C@@H]2CCN(Cc3ccoc3)C[C@@H]2OCCN1Cc1cccnc1	-189.5
CC(C)N1CCO[C@H]2CN(C(=O)c3ccsc3)C[C@H]21.O=C(O)C(F)(F)F	-22.87
